The nature of assay [1]: NCI Yeast Anticancer Drug Screen. Data for the rad50 strain (AID 155).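 Also: 0% = growth of vehicle-only cultures of the same strain.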 To be noted: S. cerevisiae rad50 strain growth inhibition; at 50.0 µM; hits give high values. Summed up: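 Cells are treated with compound, grown, and their growth is then scored against vehicle-only cultures of the same repair-deficient yeast strain.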
The nature of assay [2]: NCI Yeast Anticancer Drug Screen. Data for the mec2-1 strain (AID 157). The settings on record: S. cerevisiae mec2-1 strain, at 50.0 µM, hits give high values. Summed up:
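Using mec2-1 yeast: add compound, measure growth, express inhibition versus vehicle-treated cultures.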

A short description of assay [3]: NCI Yeast Anticancer Drug Screen. Data for the sgs1 mgt1 strain (AID 161).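 Also: 0% = growth of cultures given vehicle only.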 To be noted: S. cerevisiae sgs1 mgt1 strain, at 50.0 µM, hits give high values. Summed up:
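Compounds are added to genetically altered yeast, and growth is compared with cultures given vehicle alone to give percent inhibition.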

A short description of assay [4]: NCI Yeast Anticancer Drug Screen. Data for the cln2 rad14 strain (AID 165).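 Also: 0% = growth equal to vehicle treated cultures.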 To be noted: S. cerevisiae cln2 rad14 strain, at 50.0 µM, hits give high values. An outline of the steps: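 Yeast strain cln2 rad14, bearing defects in cell cycle control and DNA repair, serves as the test system; values reflect growth inhibition compared with vehicle.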
Assay [5] is described as follows: NCI Yeast Anticancer Drug Screen. Data for the bub3 strain (AID 167). To be noted: S. cerevisiae bub3 mutant strain, at 50.0 µM, hits give high values. Summed up: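 Part of a panel of yeast mutants defective in DNA damage repair or cell cycle regulation. Each strain is grown with compound, and inhibition is calculated relative to solvent-treated cultures.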
Assay [6] in a line: NCI Yeast Anticancer Drug Screen. Data for the mlh1 rad18 strain (AID 175). The settings on record: S. cerevisiae mlh1 rad18 strain growth inhibition; at 50.0 µM; hits give high values. Summed up: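 Steps: expose repair-defective yeast to compound; measure growth; express inhibition against vehicle-treated controls.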

The panel holds about 79,000 compounds, 15% with a hit somewhere; the sample as a whole holds those more often. A number with no mark means an inactive call. Active and inactive are the calls of the source. Rule as the data show it: active = growth inhibition above about 70%; inactive = the rest.

In the case of `Cc1cc(Cc2cc(C)c(O)c(CN(C)C)c2)cc(CN(C)C)c1O`, the growth inhibition in assay [1] was -1.8%; in assay [2], -7.7%; in assay [3], 1.35%; in assay [4] it was -19.5%; in assay [5], -6.1%; in assay [6], -7.05%.
Consider `CCCc1nc(N)[nH]c(=O)c1I`, for which the growth inhibition in assay [1] was -26%; in assay [2], -9.1%; in assay [3], -15.1%; in assay [4], 5.3%; in assay [5], 7.8%; in assay [6], 0.45%.
On to `Cc1nc(N)nc(C)c1Cl`, for which the growth inhibition in assay [1] was -2.15%; in assay [2] it was 3.4%; in assay [3], 3.85%; in assay [4] it was 5.2%; in assay [5], -5.9%; in assay [6], -1.85%.
Take `CCOc1cccc(N)c1`: the growth inhibition was -69.2% in assay [1]; -20.7% in assay [2]; -55.5% in assay [3]; -51% in assay [4]; -41.7% in assay [5]; -80.2% in assay [6].
For `Cc1nc2nnc(N)n2nc1C`, the growth inhibition is 10.1% in assay [1]; -6.15% in assay [2]; 3.75% in assay [3]; -22% in assay [4]; 8.45% in assay [5]; 4.05% in assay [6].
`CCOP(=Nc1ccccc1)(OCC)OCC`: the growth inhibition is 4.1% in assay [1]; 5.85% in assay [2]; -3.9% in assay [3]; -5% in assay [4]; 1.75% in assay [5]; 9.4% in assay [6].
Consider `Cc1ccc(S(=O)(=O)NC(=O)c2ncn(C3OC(CO)C(O)C3O)c2N)cc1` (stereo unspecified), for which the growth inhibition is -5.15% in assay [1]; 10.8% in assay [2]; 12.7% in assay [3]; 15.1% in assay [4]; 1.5% in assay [5]; 1.55% in assay [6].
Turning to `CC(=O)OC(CC1(C)C(C)CCC23COC(=O)C2=CCCC31)c1ccoc1` (stereo unspecified), the growth inhibition was 87.3% (active) in assay [1]; 82.2% (active) in assay [2]; 85.7% (active) in assay [3]; 63.5% in assay [4]; 81.2% (active) in assay [5]; 82% (active) in assay [6].
For the compound `O=C1OC(c2cccc(Cl)c2)=N/C1=C\c1ccccc1`, the growth inhibition in assay [1] was 13.9%; in assay [2], 2.85%; in assay [3] it was 13.5%; in assay [4] it was 14.8%; in assay [5], 10.9%; in assay [6] it was -5.05%.
As to `CC1C2(C)OCC(C#N)(C(=N)O2)C1(C#N)C#N` (stereo unspecified), the growth inhibition in assay [1] was 21.2%; in assay [2] it was 12.2%; in assay [3], -44.5%; in assay [4], -18.3%; in assay [5] it was -40%; in assay [6], 3.65%.
Consider `CN(C)c1ccc(N=Nc2cccc3ncccc23)cc1`, for which the growth inhibition in assay [1] was 2.1%; in assay [2], 26.6%; in assay [3], 67.5%; in assay [4], 31.1%; in assay [5], 65.5%; in assay [6], 66%.
On to `O=P(O)(Cc1ccccc1)OCC1(O)OCC(O)C(O)C1O` (stereo unspecified), for which the growth inhibition in assay [1] is -16.1%; in assay [2], -6.35%; in assay [3] it was -28.6%; in assay [4], 12.7%; in assay [5], -19.8%; in assay [6] it was -23.2%.
On to `COc1cc2c[n+](C)c3c(c2cc1OC)Cc1cc2c(cc1-3)OCO2`, for which the growth inhibition in assay [1] was -27.5%; in assay [2] it was -13.2%; in assay [3], 1.8%; in assay [4], 18.9%; in assay [5], -14.7%; in assay [6] it was 6.25%.
In the case of `[N-]=[N+]=Nc1ccnc2cc(C(F)(F)F)ccc12`, the growth inhibition is -31.5% in assay [1]; 3.35% in assay [2]; -2.25% in assay [3]; -36.7% in assay [4]; 4.45% in assay [5]; 11.1% in assay [6].
Turning to `Cc1cc(Cc2c(F)c(F)c(C(c3cc(C)no3)c3c(F)c(F)c(F)c(F)c3F)c(F)c2F)on1` (stereo unspecified), the growth inhibition in assay [1] was -7.55%; in assay [2], -37.9%; in assay [3], 5.8%; in assay [4] it was -58.8%; in assay [5], -26.1%; in assay [6], -8.3%.
With `CC(=O)O[C@]12CCCCCCC1C1(O)C(O)CCC[C@H]12` (stereo partly specified), the growth inhibition in assay [1] is -23.6%; in assay [2], -1.95%; in assay [3], -53.2%; in assay [4], -8.95%; in assay [5], -22.2%; in assay [6], -36.6%.
On to `COc1ccc(C(=O)CCN(C)C)c2ccccc12`, for which the growth inhibition was -9.1% in assay [1]; -19.8% in assay [2]; -17.1% in assay [3]; 9.7% in assay [4]; -20.3% in assay [5]; 17.5% in assay [6].
`CCO/C(C)=N/NC(=O)c1n[nH]c2ccccc12`: the growth inhibition in assay [1] is 4.1%; in assay [2], -1.45%; in assay [3], -10.6%; in assay [4], 0.05%; in assay [5], -11.3%; in assay [6], 12%.
As for `CCCCNC(=O)OCC`, the growth inhibition in assay [1] is -34.5%; in assay [2], -25.6%; in assay [3], 2.4%; in assay [4], -26.8%; in assay [5], -0.35%; in assay [6], 5.9%.
`CCCC(C)(C#N)c1ccc(OC)cc1` (stereo unspecified): the growth inhibition in assay [1] was 33.8%; in assay [2], 13.2%; in assay [3] it was 31.6%; in assay [4], 1.65%; in assay [5], 32.4%; in assay [6] it was -11.8%.
On to `C/C(CC(=O)Nc1cccc(Cl)c1C)=N\N=C(N)N`, for which the growth inhibition is -10.2% in assay [1]; -27.6% in assay [2]; -15.2% in assay [3]; 19.4% in assay [4]; -23% in assay [5]; -8.9% in assay [6].

The values above are taken from PubChem BioAssay (NCI).
